Measurements as given in PubChem BioAssay (EPA / NIEHS).
Some compounds were tested as several samples or in several runs, with calls that do not always agree. Calls of active or inactive are those of the source. The calls were made as follows: active = hit-call score of the fitted dose curve at least 0.9, where 1 is the maximum; inactive = score below 0.9.

Experiments:
[1] = read-out: Interleukin-6 (IL6), IL6 (gene 3569); experiment: BSK_CASM3C_IL6: BioMAP Diversity Plus: CASM3C Assay for Interleukin-6 (IL6) Biomarker Activity for (AID 2283040); settings: primary human coronary artery smooth muscle cells; actives raise or lower the signal
[2] = read-out: Tissue plasminogen activator (tPA), PLAT (gene 5327); experiment: BSK_BE3C_tPA: BioMAP Diversity Plus: BE3C Assay for Tissue plasminogen activator (tPA) Biomarker Activity (AID 2283041); settings: primary human bronchial epithelial cells; actives raise or lower the signal
Summary of the method: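 ELISA read-out of tPA on human primary bronchial epithelial cells, 24 h post-dosing; bidirectional fit vs DMSO negative control/baseline.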

[3] = read-out: Interleukin-8 (IL8), CXCL8 (gene 3576); experiment: BSK_CASM3C_IL8: BioMAP Diversity Plus: CASM3C Assay for Interleukin-8 (IL8) Biomarker Activity (AID 2283042); settings: primary human coronary artery smooth muscle cells; actives raise or lower the signal;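 also: IL-8 protein level quantified by ELISA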
[4] = read-out: Human Leukocyte Antigen - DR isotype (HLADR), HLA-DRA (gene 3122); experiment: BSK_CASM3C_HLADR: BioMAP Diversity Plus: CASM3C Assay for Human Leukocyte Antigen - DR isotype (HLADR) Biomarker Activity (AID 2283043); settings: primary human coronary artery smooth muscle cells; actives raise or lower the signal;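 also: cell-surface HLA-DR protein level quantified by ELISA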
[5] = read-out: Macrophage colony-stimulating factor (MCSF), CSF1 (gene 1435); experiment: BSK_CASM3C_MCSF: BioMAP Diversity Plus: CASM3C Assay for Macrophage colony-stimulating factor (MCSF) Biomarker Activity (AID 2283044); settings: primary human coronary artery smooth muscle cells; actives raise or lower the signal;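 also: M-CSF protein amount quantified by ELISA after 24 h exposure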
[6] = read-out: Low-density lipoprotein receptor (LDLR), LDLR (gene 3949); experiment: BSK_CASM3C_LDLR: BioMAP Diversity Plus: CASM3C Assay for Low-density lipoprotein receptor (LDLR) Biomarker Activity (AID 2283045); settings: primary human coronary artery smooth muscle cells; actives raise or lower the signal;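 also: LDLR protein level on the cell surface quantified by ELISA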
[7] = read-out: Monocyte Chemoattractant Protein-1 (MCP1), CCL2 (gene 6347); experiment: BSK_CASM3C_MCP1: BioMAP Diversity Plus: CASM3C Assay for Monocyte Chemoattractant Protein-1 (MCP1) Biomarker Activity (AID 2283046); settings: primary human coronary artery smooth muscle cells; actives raise or lower the signal;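 also: MCP-1 level quantified by ELISA 24 h after dosing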
[8] = BSK_CASM3C_Proliferation: Cell Proliferation Assessment in the BioMAP Diversity Plus: CASM3C Assay (AID 2283047); settings: primary human coronary artery smooth muscle cells;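 also: sulforhodamine B total protein stain as relative cell number at 560 nm; sub-confluent cells exposed 48 h before staining; fitted both ways against DMSO so gain or loss of cell number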
[9] = read-out: Monokine induced gamma interferon (MIG), CXCL9 (gene 4283); experiment: BSK_CASM3C_MIG: BioMAP Diversity Plus: CASM3C Assay for Monokine induced gamma interferon (MIG) Biomarker Activity (AID 2283048); settings: primary human coronary artery smooth muscle cells; actives raise or lower the signal;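 also: MIG protein level measured by ELISA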
[10] = read-out: serum amyloid A (SAA), SAA1 (gene 6288); experiment: BSK_CASM3C_SAA: BioMAP Diversity Plus: CASM3C Assay for serum amyloid A (SAA) Biomarker Activity (AID 2283049); settings: primary human coronary artery smooth muscle cells; actives raise or lower the signal;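 also: SAA protein level quantified by ELISA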
[11] = BSK_CASM3C_SRB: Viability Assessment in the BioMAP Diversity Plus: CASM3C Assay (AID 2283050); settings: primary human coronary artery smooth muscle cells;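 also: total protein by SRB staining as cytotoxicity measure in parallel cultures; cells exposed to compound for 24 h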
[12] = read-out: Thrombomodulin, THBD (gene 7056); experiment: BSK_CASM3C_Thrombomodulin: BioMAP Diversity Plus: CASM3C Assay for Thrombomodulin Biomarker Activity (AID 2283051); settings: primary human coronary artery smooth muscle cells; actives raise or lower the signal;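 also: thrombomodulin protein level measured by ELISA 24 h after dosing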
[13] = read-out: Tissue Factor, F3 (gene 2152); experiment: BSK_CASM3C_TissueFactor: BioMAP Diversity Plus: CASM3C Assay for Tissue Factor Biomarker Activity (AID 2283052); settings: primary human coronary artery smooth muscle cells; actives raise or lower the signal;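 also: cell surface tissue factor protein level read by ELISA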
[14] = read-out: Interferon-gamma inducible Protein 10 (IP10), CXCL10 (gene 3627); experiment: BSK_hDFCGF_IP10: BioMAP Diversity Plus: hDFCGF Assay for Interferon-gamma inducible Protein 10 (IP10) Biomarker Activity (AID 2283053); settings: primary human foreskin fibroblasts; actives raise or lower the signal
Summary of the method: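 ELISA read-out of IP-10 (CXCL10) from primary human skin fibroblasts, 24 h after compound addition. Gain or loss of signal versus DMSO baseline, bidirectional curve fitting.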

[15] = read-out: Urokinase-type plasminogen activator receptor (uPAR), PLAUR (gene 5329); experiment: BSK_CASM3C_uPAR: BioMAP Diversity Plus: CASM3C Assay for Urokinase-type plasminogen activator receptor (uPAR) Biomarker Activity (AID 2283054); settings: primary human coronary artery smooth muscle cells; actives raise or lower the signal;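 also: cell-surface uPAR protein level quantified by ELISA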
[16] = read-out: Vascular cell adhesion molecule 1 (VCAM1), VCAM1 (gene 7412); experiment: BSK_CASM3C_VCAM1: BioMAP Diversity Plus: CASM3C Assay for Vascular cell adhesion molecule 1 (VCAM1) Biomarker Activity (AID 2283055); settings: primary human coronary artery smooth muscle cells; actives raise or lower the signal;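 also: VCAM-1 protein level quantified by ELISA on the cells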
[17] = read-out: Collagen III, COL3A1 (gene 1281); experiment: BSK_hDFCGF_CollagenIII: BioMAP Diversity Plus: hDFCGF Assay for Collagen III Biomarker Activity (AID 2283056); settings: primary human foreskin fibroblasts; actives raise or lower the signal
Summary of the method: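 ELISA read-out of collagen III from human skin fibroblast cultures sampled 24 h post-dosing. Values were derived by bidirectional fitting relative to the DMSO vehicle control.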

[18] = read-out: Epidermal growth factor receptor (EGFR), EGFR (gene 1956); experiment: BSK_hDFCGF_EGFR: BioMAP Diversity Plus: hDFCGF Assay for Epidermal growth factor receptor (EGFR) Biomarker Activity (AID 2283057); settings: primary human foreskin fibroblasts; actives raise or lower the signal
Summary of the method: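 ELISA readout of EGFR on human dermal fibroblasts (primary foreskin cells), 24 h post-dosing; bidirectional curve fit vs DMSO baseline, gain or loss of signal scored.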

[19] = read-out: Interleukin-8 (IL8), CXCL8 (gene 3576); experiment: BSK_hDFCGF_IL8: BioMAP Diversity Plus: hDFCGF Assay for Interleukin-8 (IL8) Biomarker Activity (AID 2283058); settings: primary human foreskin fibroblasts; actives raise or lower the signal
Summary of the method: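 Cells used are human skin primary fibroblasts. Chemical is added, cultures run 24 h, then IL-8 is quantified by ELISA, and gain or loss versus DMSO control is fitted in both directions.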

[20] = BSK_hDFCGF_Proliferation: Cell Proliferation Assessment in the BioMAP Diversity Plus: hDFCGF Assay (AID 2283059); settings: primary human foreskin fibroblasts;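 also: curves fitted for both rise and fall of signal versus DMSO baseline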
Summary of the method: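 Steps: dose primary human dermal fibroblasts (foreskin); […] fix in 10% TCA; stain with 0.1% SRB; read 560 nm; fit gain or loss of signal against DMSO.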

Measured: AC50

CCOC(=O)C1=NN(c2ccc(Cl)cc2Cl)C(C)(C(=O)OCC)C1 (stereo unspecified)
active: [17] 20 µM
inactive: [1] | [2] | [3] | [4] | [5] | [6] | [7] | [8] | [9] | [10] | [11] | [12] | [13] | [14] | [15] | [16] | [18] | [19] | [20]

Nc1nc(N)nc(-c2ccccc2)n1
active: [13] 0.0609 µM | [16] 0.268 µM
inactive: [1] | [2] | [3] | [4] | [5] | [6] | [7] | [8] | [9] | [10] | [11] | [12] | [13] | [15] | [16] | [17] | [18] | [19] | [20]

Nc1cccc(N)n1
inactive: [1] | [2] | [3] | [4] | [5] | [6] | [7] | [8] | [9] | [10] | [11] | [12] | [13] | [14] | [15] | [16] | [17] | [18] | [19] | [20]

CC1=CC=C(C(C)C)CC1
inactive: [1] | [2] | [3] | [4] | [5] | [6] | [7] | [8] | [9] | [10] | [11] | [12] | [13] | [15] | [16] | [17] | [18] | [19] | [20]

C1CNCCN1
inactive: [1] | [2] | [3] | [4] | [5] | [6] | [7] | [8] | [9] | [10] | [11] | [12] | [13] | [15] | [16] | [17] | [18] | [19] | [20]

CC/C=C\C/C=C\C/C=C\CCCCCCCC(=O)OC
active: [1] 31.5 µM | [2] 9.51 µM | [3] 32.2 µM | [4] 12.1 µM | [5] 22.6 µM | [6] 28.7 µM | [7] 29.7 µM | [8] 8.6 µM | [9] 29.3 µM | [10] 26 µM | [11] 15.2 µM | [12] 36.2 µM | [13] 13.9 µM | [15] 29.7 µM | [16] 14.8 µM | [17] 5.53 µM | [19] 20 µM | [20] 1.68 µM
inactive: [18]

CCCCCC1=CCCC1=O
inactive: [1] | [2] | [3] | [4] | [5] | [6] | [7] | [8] | [9] | [10] | [11] | [12] | [13] | [15] | [16] | [17] | [18] | [19] | [20]

C=CC(=O)OCCCCCCCC(C)C
inactive: [1] | [2] | [3] | [4] | [5] | [6] | [7] | [8] | [9] | [10] | [11] | [12] | [13] | [15] | [17] | [18] | [19]
active: [16] 20 µM | [20] 9.62 µM

CC=C(C)C(C)=O
active: [12] 3.97 µM | [17] 3.97 µM | [20] 20 µM
inactive: [1] | [2] | [3] | [4] | [5] | [6] | [7] | [8] | [9] | [10] | [11] | [13] | [15] | [16] | [18] | [19]

CC/C=C\CCOC(=O)c1ccccc1O
inactive: [3] | [8] | [9] | [12] | [18] | [19]
active: [1] 3.97 µM | [2] 20 µM | [4] 32.9 µM | [5] 31.6 µM | [6] 14.4 µM | [7] 20 µM | [10] 20 µM | [11] 34.5 µM | [13] 20 µM | [15] 36.3 µM | [16] 32.1 µM | [17] 11.8 µM | [20] 10 µM

CC(c1cc(C(C)(C)C)cc(C(C)(C)C)c1O)c1cc(C(C)(C)C)cc(C(C)(C)C)c1O
inactive: [1] | [2] | [3] | [4] | [5] | [6] | [7] | [8] | [9] | [10] | [11] | [12] | [13] | [15] | [16] | [17] | [18] | [19] | [20]

Fc1ccc(Br)cc1
inactive: [1] | [2] | [3] | [4] | [5] | [6] | [7] | [8] | [9] | [10] | [11] | [12] | [13] | [15] | [16] | [17] | [18] | [19] | [20]

C=CC(=O)NC(C)(C)C
inactive: [1] | [2] | [3] | [4] | [5] | [6] | [7] | [8] | [9] | [10] | [11] | [12] | [13] | [15] | [16] | [17] | [18] | [19] | [20]
